Assay results taken from the supplement of paper PMC12339681.
Counter-ions that a name gives are not always drawn.

System: PBMC-derived induced microglia-like cells (piMGLC)
Assay: synaptosome phagocytic index relative to DMSO control (fraction of DMSO); higher = more phagocytosis
Settings: concentration: 10 uM (2 uM for compounds listed in Table S2); pretreatment time: 24 h; assay time: 3 h

Compound	synaptosome phagocytic index
CC[C@H](CO)Nc1nc(NCc2ccccc2)c2ncn(C(C)C)c2n1 [Seliciclib]	0.569
C[C@H](Cn1cnc2c(N)ncnc21)OCP(=O)(O)O [Tenofovir]	0.906
CN(Cc1cnc2nc(N)nc(N)c2n1)c1ccc(C(=O)N[C@@H](CCC(=O)O)C(=O)O)cc1 [Methotrexate]	1.02
CN(C)C(=O)c1cc2cnc(Nc3ccc(N4CCNCC4)cn3)nc2n1C1CCCC1 [Ribociclib_hydrochloride]	0.332
Cc1ccc(N2CCN(Cc3nc4ccccc4[nH]3)CC2)cc1C	1.03
NC(=O)N1c2ccccc2CC(=O)c2ccccc21 [Oxcarbazepine]	0.693
CNCCC=C1c2ccccc2CCc2ccccc21 [Nortriptyline_(hydrochloride)]	0.487
CC(=O)Nc1nnc(S(N)(=O)=O)s1 [Acetazolamide]	1.03
CNCCC(Oc1ccc(C(F)(F)F)cc1)c1ccccc1 (configuration not stated) [Fluoxetine_(hydrochloride)]	0.69
O=C(c1ccc(Cl)cc1)N(Cc1ccccc1)C1CCCCC1	0.616
CN(C)C(=N)NC(=N)N [Metformin]	1.28
CC(C)C[C@H](NC(=O)[C@H](CCCCN)NC(=O)[C@H](CO)NC(=O)[C@@H](N)CC(C)C)C(N)=O [LSKL,_Inhibitor_of_Thrombospondin_(TSP-1)_(TFA)]	1.05
O=NN(CCCl)C(=O)NC1CCCCC1 [Lomustine]	0.897
CCCCCOC(=O)Nc1nc(=O)n([C@@H]2O[C@H](C)[C@@H](O)[C@H]2O)cc1F [Capecitabine]	0.837
CCN1CCN(Cc2ccc(-c3cc4c(N[C@H](C)c5ccccc5)ncnc4[nH]3)cc2)CC1	0.0989
C[C@@H](Nc1nc(N[C@H](C)C(F)(F)F)nc(-c2cccc(Cl)n2)n1)C(F)(F)F [Vorasidenib]	0.481
CN1CCN2c3ncccc3Cc3ccccc3C2C1 (configuration not stated) [Mirtazapine]	1.1
Nc1ccn([C@@H]2CS[C@H](CO)O2)c(=O)n1 [Lamivudine]	0.89
O=C1CCC(N2C(=O)c3ccccc3C2=O)C(=O)N1 (configuration not stated) [Thalidomide]	0.811

Compound	synaptosome phagocytic index
COc1nccc(-c2c(-c3ccc(F)cc3)ncn2C2CCC(O)CC2)n1 (configuration not stated)	0.995
Cc1ccc(-c2ncn(-c3ccc(Nc4nccc(-c5cccc(N6CCOCC6)c5)n4)cc3)n2)cn1	0.167
COc1ccccc1OCC(O)COC(N)=O (configuration not stated) [Methocarbamol]	0.902
CS(=O)(=O)OCCCCOS(C)(=O)=O [Busulfan]	0.829
O=C(CCCN1CCC(O)(c2ccc(Cl)cc2)CC1)c1ccc(F)cc1 [Haloperidol]	1.05
O=C(c1cc(Cc2n[nH]c(=O)c3ccccc23)ccc1F)N1CCN(C(=O)C2CC2)CC1 [Olaparib]	0.997
CNS(=O)(=O)CCc1ccc2[nH]cc(C3CCN(C)CC3)c2c1 [Naratriptan_(hydrochloride)]	1.3
CN1CCN(C2=Nc3ccccc3Nc3ccccc32)CC1 [Deschloroclozapine]	0.876
C[C@@H](c1ncncc1F)[C@](O)(Cn1cncn1)c1ccc(F)cc1F [Voriconazole]	0.893
COc1ccc2c(c1)c(CC(=O)O)c(C)n2C(=O)c1ccc(Cl)cc1 [Indomethacin]	1.22
Cc1ccnc2c1NC(=O)c1cccnc1N2C1CC1 [Nevirapine]	0.84
CNC(=O)c1cc(Oc2ccc3nc(N[C@@H]4CCCC[C@H]4O)sc3c2)ccn1	1.21
CC(C)(O)CC(=O)NCCn1ccc2ncnc(Nc3ccc(Oc4cccc(C(F)(F)F)c4)c(Cl)c3)c21	1.04
N[C@H](C(=O)O)[C@@H]1CC(Cl)=NO1 [Acivicin]	0.68
CN(CCOc1ccc(CC2SC(=O)NC2=O)cc1)c1ccccn1 (configuration not stated) [Rosiglitazone]	1.19
C[N+](C)(C)CCOP(=O)([O-])OC[C@H](O)CO [sn-Glycero-3-phosphocholine]	0.483
CN(C)C(=O)c1cc2cnc(Nc3ccc(N4CCNCC4)cn3)nc2n1C1CCCC1 [Ribociclib_succinate]	0.592
COc1ccc(-c2c(C)nn3c(C(F)(F)F)cc(C)nc23)c(F)c1F	0.98
